± gives the standard deviation of the averaged measurements.
System: AEK1 (Tb927.3.2440)
Assay: percent reduction in TR-FRET probe signal relative to DMSO control; higher = stronger displacement of ATP-site probe (binding)
Settings: 1 µM; incubation time 1 h

| Compound | percent reduction in TR-FRET probe signal |
| --- | --- |
| CCS(=O)(=O)c1cccc(-c2cc(C(=O)NC3CCN(C)CC3)c(C)c3[nH]c4ncc(C)cc4c23)c1 | 79.9 ± 8.1% |
| Cc1ccc(S(=O)(=O)/C=C/C#N)cc1 | -7.27 ± 4.2% |
| CC(C)(O)CNc1ncc(-c2ccnc(Nc3ccnc(Cl)c3)n2)c(CC2CC2)n1 | 4.25 ± 12% |
| CC(C)(C)c1cc(NC(=O)Nc2ccc(-c3cn4c(n3)sc3cc(OCCN5CCOCC5)ccc34)cc2)no1 [Quizartinib (AC220)] | 9.26 ± 2.9% |
| NC(=O)c1ncn([C@@H]2O[C@H](CO)[C@@H](O)[C@H]2O)c1N [AICAR (Acadesine)] | -1.92 ± 11% |
| COc1cc(C(=O)NC2CCN(C)CC2)ccc1Nc1ncc2c(n1)N(C1CCCC1)CC(F)(F)C(=O)N2C | -5 ± 7% |
| CO[C@H]1C[C@@H]2CC[C@@H](C)[C@@](O)(O2)C(=O)C(=O)N2CCCC[C@H]2C(=O)O[C@H]([C@H](C)C[C@@H]2CC[C@@H](OC(=O)C(C)(CO)CO)[C@H](OC)C2)CC(=O)[C@H](C)/C=C(\C)[C@@H](O)[C@@H](OC)C(=O)[C@H](C)C[C@H](C)/C=C/C=C/C=C/1C | 2.13 ± 12% |
| CCN1CCN(Cc2ccc(C(=O)Nc3ccc(C)c(Oc4ccc5c(c4)CC(=O)N5)c3)cc2C(F)(F)F)CC1 | -7.33 ± 8.7% |
| O=C1Nc2ccc(I)cc2/C1=C/c1cc(Br)c(O)c(Br)c1 | 8.22 ± 8.7% |
| COc1cc(Nc2nc3ccccc3nc2NS(=O)(=O)c2ccc(NC(=O)c3ccc(C)c(OC)c3)cc2)cc(OC)c1 | 18.9 ± 14% |
| Cc1ccc(-c2nn(C(C)(C)C)c3ncnc(N)c23)cc1 | -1.9 ± 8.7% |
| O=C(/C=C/c1ccc2ccccc2n1)c1ccncc1 | -6.28 ± 6% |
| COc1ccc(CNC(=O)Nc2ncc([N+](=O)[O-])s2)cc1 | -3.27 ± 4.3% |
| Cc1ccc(NC(=O)c2ccc(CN3CCN(C)CC3)cc2)cc1Nc1nc(-c2cccnc2)cs1 [Masitinib (AB1010)] | -4.2 ± 7% |
| O=C(O)CCC(=O)Nc1ccc(Br)cn1 [Bikinin] | -3.76 ± 0.8% |
| OCCn1cc(-c2cnc3nnn(Cc4ccc5ncccc5c4)c3n2)cn1 | -2.19 ± 3.1% |

| Compound | percent reduction in TR-FRET probe signal |
| --- | --- |
| C=CC(=O)Nc1cc(Nc2nccc(-c3cn(C)c4ccccc34)n2)c(OC)cc1N(C)CCN(C)C | -8.86 ± 8.3% |
| O=C1NC(=O)C(c2cnc3ccccn23)=C1c1cn2c3c(cc(F)cc13)CN(C(=O)N1CCCCC1)CC2 | -14.7 ± 8.7% |
| Cc1cc(Nc2ncc3c(n2)N(C)C(=O)N(c2cc(NC(=O)c4cccc(C(F)(F)F)c4)ccc2C)C3)n(C)n1 | 5.55 ± 14% |
| CN1CCN(CCOc2cc(OC3CCOCC3)c3c(Nc4c(Cl)ccc5c4OCO5)ncnc3c2)CC1 [Saracatinib (AZD0530)] | 11.4 ± 13% |
| Cc1ccc(C(=O)Nc2cccc(C(F)(F)F)c2)cc1Nc1nc(-c2cccnc2)nc2c1cnn2C | 1 ± 8.4% |
| Cc1ccc(NC(=O)c2cccc(C(C)(C)C#N)c2)cc1Nc1ccc2ncn(C)c(=O)c2c1 | -9.01 ± 3.1% |
| CC(C)(C)n1nc(-c2ccc(Cl)cc2)c2c(N)ncnc21 | -1.96 ± 9.6% |
| NC(=O)c1ccc(-c2nc(-c3ccc4c(c3)OCCO4)c(-c3ccccn3)[nH]2)cc1 | -1.5 ± 7.3% |
| Cl.Cl.Fc1cc(-c2cccc3ncc(-c4cnn(C5CCNCC5)c4)nc23)cc(F)c1CN1CCOCC1 | 10.7 ± 13% |
| COc1cc(N2CCC(N)CC2)ccc1Nc1ncc(Cl)c(-c2c[nH]c3ccccc23)n1 | 7.47 ± 4.6% |
| COc1cc(Nc2c(C#N)cnc3cc(OCCCN4CCN(C)CC4)c(OC)cc23)c(Cl)cc1Cl [Bosutinib (SKI-606)] | 0.893 ± 13% |
| C[C@]1(O)C[C@@H](c2nc(-c3ccc4ccc(-c5ccccc5)nc4c3)c3c(N)nccn32)C1 [OSI-906 (Linsitinib)] | -6.09 ± 6% |
| COc1cc2ncnc(Nc3cccc(Cl)c3)c2cc1OC [AG-1478 (Tyrphostin AG-1478)] | 0.453 ± 6.3% |
| CCN1CCN(Cc2ccc(Nc3ncc(F)c(-c4cc(F)c5nc(C)n(C(C)C)c5c4)n3)nc2)CC1 | -4.88 ± 6.8% |
| Cl.Cl.NC1(c2ccc(-c3nc4ccn5c(=O)[nH]nc5c4cc3-c3ccccc3)cc2)CCC1 | -1.31 ± 6.8% |
| CN1CCN(c2cccc(Nc3nc4c(-c5ccc(S(C)(=O)=O)cc5)cccn4n3)c2)CC1 | 7.3 ± 6.6% |
